From ChEMBL document CHEMBL1157539, “Thousands of chemical starting points for antimalarial lead identification” (Nature, 2010)

The compounds below were run on Plasmodium falciparum (assay: GSK_TCMDC: Inhibition of Plasmodium falciparum 3D7 in whole red blood cells, using parasite LDH activity as an index of growth. Test compounds present at 2uM).
Type: functional

Compound | Inhibition [%]
CCCC(C)NC(=O)[C@H]1CNCCN1C(=O)CCCc1ccccc1.O=C(O)C(F)(F)F (stereo not given in full) | 96
CCCc1cc(N2CCC(N3CCCC3)CC2)nc(Nc2ccc(OC)cc2)n1 | 94
CC(C)COc1ccc(Cl)cc1Cc1ccc(-c2nc3cc(CCN4CCCC4)ccc3[nH]2)o1.Cl | 100
Cc1ccccc1/N=C1\NC(=S)N(c2cccc(C(F)(F)F)c2)C12CCC(C(C)(C)C)CC2 (stereo not given) | 95
Cc1nnsc1C(=O)Nc1cccc(-c2cccc(-c3nc4ccccc4[nH]3)c2)c1 | 100

Each compound was assayed on Plasmodium falciparum (assay: GSK_TCMDC: Inhibition of Plasmodium falciparum Dd2 in whole red blood cells, using parasite LDH activity as an index of growth. Test compounds present at 2uM).
Type: functional

Compound | Inhibition [%]
COc1ccc(-c2cnc(N)c(-c3ccc(C(N)=O)cc3)c2)cc1OC | 98
COc1cc(Cc2cnc(N)nc2N)ccc1OCc1ccc(NC(C)=O)cc1 | 0
Cc1cc(N2CCCN(C)CC2)nc(Nc2ccc(Br)cc2)n1 | 14
COC(=O)c1cccc(CNCc2cccc(-c3cccc(-c4nc5cccc(C)c5[nH]4)c3)c2)c1.O=C(O)C(F)(F)F | 47
O=C(Nc1nccs1)c1cn(-c2ccccc2)nc1-c1ccc(Cl)s1 | 18
Cc1cccc(OC(C)C(=O)Nc2cc(C(F)(F)F)ccc2N2CCOCC2)c1 (stereo not given) | 98
O=C(NCc1cccc(OC(F)(F)F)c1)c1cnc2c(c1)nc(-c1c[nH]c(-c3ccccc3)n1)n2CCc1c[nH]cn1 | 47
CCc1n[nH]c(C(=O)NC2CCN(CC3(c4ccc(OC)cc4)CCCCC3)CC2)c1C | 90
CCC(C)(C)NC(=O)C(c1cccc(OC)c1)N(C(=O)CNC(=O)c1cccs1)c1ccc2c(c1)OCCO2 (stereo not given) | 76
CC(C)COc1ccc(Cl)cc1Cc1ccc(-c2nc3c(F)cccc3[nH]2)o1 | 47
COc1ccc(CNC2CCN(C)CC2)cc1-c1ccc(S(=O)(=O)NCCc2ccccn2)cc1.O=C(O)C(F)(F)F | 17
CC(C)CNCc1ccc(-c2ccc(CNC3CCN(Cc4ccccc4)CC3)cc2)cc1.O=C(O)C(F)(F)F | 96
O=C(C=Cc1ccc(Cl)c(Cl)c1)NC1CCN(CCc2ccccc2)CC1.O=C(O)C(F)(F)F | 13
Cn1nc(-c2cccc(CN[C@@H]3CCc4ccc(O)cc43)c2)c2cnc(NCCCN3CCCC3)nc21 | 0
O=C(Nc1cccc(-c2cccc(-c3nc4cc(F)ccc4[nH]3)c2)c1)c1ccncc1 | 24
Cl.N#Cc1ccc2c(c1)CCN(CCC1CCC(NC(=O)/C=C/c3c[nH]c4ccc(F)cc34)CC1)CC2 (stereo not given) | 83
Cc1cccc(C)c1OC(=O)CSc1nnc(-c2ccccc2O)o1 | 0
N#Cc1ccc(-c2ccc(C(=O)NCCCCN3CCC(c4cn(CCO)c5ccccc45)CC3)cc2)cc1 | 43
O=C(Nc1ccc(F)cc1)NC1CCN(c2ccnc3cc(Cl)ccc23)C1.O=C(O)C(F)(F)F (stereo not given) | 67
CCC1CN2CCc3c([nH]c4ccccc34)[C@@H]2C[C@@H]1CC1NCCc2cc(OC)c(OC)cc21.Cl (stereo not given in full) | 67

Compound | Inhibition [%]
Cl.OC(c1cccc(OCc2ccccc2)c1)C1CN(CCc2ccccc2)CCC1(O)c1ccccc1 (stereo not given) | 98
CN(C)c1ccc(CN2CCC(CNC(=O)c3cc(-c4ccccc4F)cs3)C2)cc1.O=C(O)C(F)(F)F (stereo not given) | 33
CS(=O)(=O)O.O=[N+]([O-])c1ccc(CNCCCCCCNCc2ccc([N+](=O)[O-])c3ccccc23)c2ccccc12 | 98
CCNc1cc(C(=O)N[C@@H](Cc2ccccc2)[C@H](O)CNC2CCC(C)(C)CC2)cc(N2CCCCS2(=O)=O)c1.Cl | 71
Cc1ccc(F)cc1S(=O)(=O)NCC(C)c1ccc(NC(=O)Nc2cccc(F)c2)cc1 (stereo not given) | 5
O=C(Nc1ccc(F)cc1F)NC1CCN(CCCCCNC(=O)C2CC2c2ccc(Cl)c(Cl)c2)CC1 (stereo not given) | 32
CCNc1cc(C(=O)N[C@@H](Cc2ccccc2)[C@H](O)CNCCC(C)c2ccccc2)cc(N2CCCC2=O)c1.O=C(O)C(F)(F)F (stereo not given in full) | 95
O=C(O)C(F)(F)F.O=c1ccc2ccc(F)c3c2n1CC3CN1CCC(NCc2cccc(-c3ccccc3F)c2)CC1 (stereo not given) | 6
CN(C)c1ccc(-c2ccc(C(=O)NC3CCN(Cc4cccc(C(F)(F)F)c4)CC3)s2)cc1.O=C(O)C(F)(F)F | 77
O=C(/C=C/c1ccc(Cl)c(Cl)c1)NCCCCN1CCCN(C(=O)Nc2cc(Cl)cc(Cl)c2)CC1 | 1
Cc1cccc2nc(-c3ccc(-c4cccc(NC(=O)CCc5c[nH]cn5)c4)cc3)[nH]c12 | 14
COC(=O)c1cc(/C(C)=N/Nc2nc3ccccc3[nH]2)ccc1O | 75
CCCCCc1cc(OC(C)=O)c2c(c1)OC(C)(C)C=C2C1=CCN(Cc2ccccc2)CC1.O=C(O)/C=C/C(=O)O | 88
COc1cc(C=Cc2ccc3ccccc3n2)cc(Br)c1OCC(=O)N(C)C | 87
C=CCN1C(=O)c2[nH]nc(-c3cc(C)c(C)cc3O)c2C1c1cccc(Br)c1 (stereo not given) | 82
CCCC(C)NC(=O)[C@H]1CNCCN1C(=O)CCCc1ccccc1.O=C(O)C(F)(F)F (stereo not given in full) | 98
CCCc1cc(N2CCC(N3CCCC3)CC2)nc(Nc2ccc(OC)cc2)n1 | 14
CC(C)COc1ccc(Cl)cc1Cc1ccc(-c2nc3cc(CCN4CCCC4)ccc3[nH]2)o1.Cl | 94
Cc1ccccc1/N=C1\NC(=S)N(c2cccc(C(F)(F)F)c2)C12CCC(C(C)(C)C)CC2 (stereo not given) | 25
Cc1nnsc1C(=O)Nc1cccc(-c2cccc(-c3nc4ccccc4[nH]3)c2)c1 | 34
